Legend:
Assay in all cases: DAPPL (digital affinity profiling via proximity ligation, sequencing); 10 mM Tris-HCl pH 7.5, 50 mM NaCl, 1 mM DTT, 4% glycerol, room temperature, 30 min; GST-TFs on glutathione beads, 16-mer random dsDNA library, 0.1% formaldehyde crosslink after washing; high values mean tight binding
Settings in all cases: protein: recombinant; tags: N-terminal GST; dsDNA, one strand shown
FLI1 = target: T1, FLI1 (Homo sapiens, UniProt Q01543 1-452)
T1 sequence: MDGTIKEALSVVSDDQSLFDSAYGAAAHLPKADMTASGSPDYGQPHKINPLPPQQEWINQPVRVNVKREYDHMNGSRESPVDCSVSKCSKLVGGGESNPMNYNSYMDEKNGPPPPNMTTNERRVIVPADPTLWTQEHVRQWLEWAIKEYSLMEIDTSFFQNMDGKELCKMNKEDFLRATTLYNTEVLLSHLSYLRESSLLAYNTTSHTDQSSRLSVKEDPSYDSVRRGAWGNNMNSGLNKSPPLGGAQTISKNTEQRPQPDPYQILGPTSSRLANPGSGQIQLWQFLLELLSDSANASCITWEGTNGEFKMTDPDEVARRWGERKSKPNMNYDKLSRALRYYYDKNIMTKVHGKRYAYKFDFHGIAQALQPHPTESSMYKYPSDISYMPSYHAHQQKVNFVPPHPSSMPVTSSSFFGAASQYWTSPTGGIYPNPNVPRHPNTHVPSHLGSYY
Procedure, shortened: (§1)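 Pools were built from human transcription factors expressed in yeast as GST fusions, captured on glutathione beads and DNA-barcoded, along with a tag-only sample. Incubation with 200 nmole of a 16-mer random double-stranded DNA library lasted 30 min at room temperature in Tris/NaCl/DTT/glycerol buffer, and was followed by washing, 0.1% formaldehyde crosslinking, proximity ligation, PCR amplification and Illumina NextSeq500 sequencing. Binding signal is the quotient of each hexamer's read frequency for a factor and its frequency for the tag-only sample.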

ELK1 = target: T2, ELK1 (Homo sapiens, UniProt P19419 1-428)
T2 sequence: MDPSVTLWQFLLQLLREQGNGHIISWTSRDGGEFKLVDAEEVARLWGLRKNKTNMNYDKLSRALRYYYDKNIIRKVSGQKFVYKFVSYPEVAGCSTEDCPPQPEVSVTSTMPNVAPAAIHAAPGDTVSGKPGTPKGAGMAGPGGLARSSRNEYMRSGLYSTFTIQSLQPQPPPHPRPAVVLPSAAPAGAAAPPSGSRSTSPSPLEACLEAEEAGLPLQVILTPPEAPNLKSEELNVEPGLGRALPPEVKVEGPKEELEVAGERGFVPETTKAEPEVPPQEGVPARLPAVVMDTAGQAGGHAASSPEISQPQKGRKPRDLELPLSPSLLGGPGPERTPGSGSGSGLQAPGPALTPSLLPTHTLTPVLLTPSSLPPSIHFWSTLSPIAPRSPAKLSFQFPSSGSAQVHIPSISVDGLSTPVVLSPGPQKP
Procedure, shortened: as §1

GABPA = target: T3, GABPA (Homo sapiens, UniProt Q06546 1-454)
T3 sequence: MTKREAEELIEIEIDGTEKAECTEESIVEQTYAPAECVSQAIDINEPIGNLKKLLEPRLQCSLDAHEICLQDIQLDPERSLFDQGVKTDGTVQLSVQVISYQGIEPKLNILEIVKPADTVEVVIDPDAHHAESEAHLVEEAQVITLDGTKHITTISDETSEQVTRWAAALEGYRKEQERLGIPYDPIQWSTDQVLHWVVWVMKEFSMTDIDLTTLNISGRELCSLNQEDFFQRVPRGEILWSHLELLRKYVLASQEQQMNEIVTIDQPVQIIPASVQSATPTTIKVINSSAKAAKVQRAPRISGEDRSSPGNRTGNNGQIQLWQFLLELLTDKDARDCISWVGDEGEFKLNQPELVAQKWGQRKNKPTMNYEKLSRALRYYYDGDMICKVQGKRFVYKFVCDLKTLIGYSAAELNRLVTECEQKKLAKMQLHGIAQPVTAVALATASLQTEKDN
Procedure, shortened: as §1

ERG = target: T4, ERG (Homo sapiens, UniProt P11308 1-479)
T4 sequence: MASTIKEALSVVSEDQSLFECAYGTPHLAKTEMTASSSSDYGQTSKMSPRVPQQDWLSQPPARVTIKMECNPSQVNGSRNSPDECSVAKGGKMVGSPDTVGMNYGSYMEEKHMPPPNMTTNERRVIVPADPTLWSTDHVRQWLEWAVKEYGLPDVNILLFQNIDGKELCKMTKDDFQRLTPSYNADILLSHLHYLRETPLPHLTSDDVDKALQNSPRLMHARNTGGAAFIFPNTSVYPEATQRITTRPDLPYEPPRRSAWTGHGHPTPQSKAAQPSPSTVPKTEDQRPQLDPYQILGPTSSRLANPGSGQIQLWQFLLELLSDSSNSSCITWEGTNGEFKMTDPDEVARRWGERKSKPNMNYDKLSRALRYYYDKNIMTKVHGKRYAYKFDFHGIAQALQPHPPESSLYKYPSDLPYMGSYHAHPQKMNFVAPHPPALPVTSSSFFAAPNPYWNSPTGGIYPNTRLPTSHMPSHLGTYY
Procedure, shortened: as §1

ELF1 = ELF1 (Homo sapiens, UniProt P32519 1-619)
Chain of ELF1 (P32519 whole entry): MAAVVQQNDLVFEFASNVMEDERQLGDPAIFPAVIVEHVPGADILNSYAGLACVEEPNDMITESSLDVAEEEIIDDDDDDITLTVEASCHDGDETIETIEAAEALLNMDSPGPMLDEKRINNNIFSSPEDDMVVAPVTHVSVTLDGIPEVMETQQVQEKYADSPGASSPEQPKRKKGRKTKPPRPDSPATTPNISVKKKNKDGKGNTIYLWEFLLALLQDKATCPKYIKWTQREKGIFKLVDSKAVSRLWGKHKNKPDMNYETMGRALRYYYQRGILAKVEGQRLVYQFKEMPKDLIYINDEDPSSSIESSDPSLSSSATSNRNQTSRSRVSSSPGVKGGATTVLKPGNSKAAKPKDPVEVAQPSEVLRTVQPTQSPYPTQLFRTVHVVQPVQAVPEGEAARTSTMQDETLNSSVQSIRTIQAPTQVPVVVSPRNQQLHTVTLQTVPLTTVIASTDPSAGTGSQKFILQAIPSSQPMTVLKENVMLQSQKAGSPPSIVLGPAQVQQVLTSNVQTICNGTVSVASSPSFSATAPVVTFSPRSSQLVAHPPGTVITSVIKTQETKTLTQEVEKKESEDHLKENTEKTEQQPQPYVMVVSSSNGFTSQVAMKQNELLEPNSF
Procedure, shortened: as §1

EHF = target: T5, EHF (Homo sapiens, UniProt Q9NZC4 1-300)
T5 sequence: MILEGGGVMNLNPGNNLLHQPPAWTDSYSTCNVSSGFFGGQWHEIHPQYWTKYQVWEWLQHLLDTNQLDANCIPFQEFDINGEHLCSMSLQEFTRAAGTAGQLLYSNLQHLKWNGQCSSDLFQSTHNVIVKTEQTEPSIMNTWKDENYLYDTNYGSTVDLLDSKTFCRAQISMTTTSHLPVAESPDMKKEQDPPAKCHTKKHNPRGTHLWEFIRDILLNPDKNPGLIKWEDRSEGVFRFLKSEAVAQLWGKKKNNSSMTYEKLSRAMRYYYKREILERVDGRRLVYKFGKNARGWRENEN
Procedure, shortened: as §1

SPI1 = SPI1 (Homo sapiens, UniProt P17947 1-270)
Procedure, shortened: as §1

SPIB = SPIB (Homo sapiens, UniProt Q01892 1-262)
Chain of SPIB (Q01892 whole entry): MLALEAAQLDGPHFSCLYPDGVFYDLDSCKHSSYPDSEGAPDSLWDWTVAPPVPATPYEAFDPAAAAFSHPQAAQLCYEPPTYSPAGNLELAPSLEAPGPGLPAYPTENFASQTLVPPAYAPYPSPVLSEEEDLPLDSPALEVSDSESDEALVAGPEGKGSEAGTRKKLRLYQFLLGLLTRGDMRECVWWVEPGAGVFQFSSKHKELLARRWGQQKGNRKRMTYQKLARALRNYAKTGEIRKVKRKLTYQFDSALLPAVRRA
Procedure, shortened: as §1

ELK3 = target: T6, ELK3 (Homo sapiens, UniProt P41970 1-407)
T6 sequence: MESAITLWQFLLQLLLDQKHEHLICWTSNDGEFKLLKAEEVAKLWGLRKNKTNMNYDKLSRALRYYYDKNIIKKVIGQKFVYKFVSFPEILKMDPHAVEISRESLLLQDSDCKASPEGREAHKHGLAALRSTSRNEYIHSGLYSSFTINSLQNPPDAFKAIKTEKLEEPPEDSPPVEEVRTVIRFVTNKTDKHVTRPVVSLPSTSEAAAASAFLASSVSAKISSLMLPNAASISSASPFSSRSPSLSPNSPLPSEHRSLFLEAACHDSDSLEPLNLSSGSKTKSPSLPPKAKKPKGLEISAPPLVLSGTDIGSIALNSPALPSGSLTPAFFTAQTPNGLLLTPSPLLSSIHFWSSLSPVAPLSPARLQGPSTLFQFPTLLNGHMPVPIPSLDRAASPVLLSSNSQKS
Procedure, shortened: as §1

| Sequence | binding signal (FLI1) | binding signal (ELK1) | binding signal (GABPA) | binding signal (ERG) | binding signal (ELF1) | binding signal (EHF) | binding signal (SPI1) | binding signal (SPIB) | binding signal (ELK3) |
| --- | --- | --- | --- | --- | --- | --- | --- | --- | --- |
| GTTATG | 1.07 fold enrichment (6-mer frequency, TF over GST control) | 1.17 fold enrichment (6-mer frequency, TF over GST control) | 1.16 fold enrichment (6-mer frequency, TF over GST control) | 1.19 fold enrichment (6-mer frequency, TF over GST control) | 1.12 fold enrichment (6-mer frequency, TF over GST control) | 1.2 fold enrichment (6-mer frequency, TF over GST control) | 1.18 fold enrichment (6-mer frequency, TF over GST control) | 1.12 fold enrichment (6-mer frequency, TF over GST control) | 1.06 fold enrichment (6-mer frequency, TF over GST control) |
| CTCGGC | 1.47 fold enrichment (6-mer frequency, TF over GST control) | 1.33 fold enrichment (6-mer frequency, TF over GST control) | 1.39 fold enrichment (6-mer frequency, TF over GST control) | 1.26 fold enrichment (6-mer frequency, TF over GST control) | 1.38 fold enrichment (6-mer frequency, TF over GST control) | 1.52 fold enrichment (6-mer frequency, TF over GST control) | 1.45 fold enrichment (6-mer frequency, TF over GST control) | 1.27 fold enrichment (6-mer frequency, TF over GST control) | 1.39 fold enrichment (6-mer frequency, TF over GST control) |
| GGAAAC | 1.2 fold enrichment (6-mer frequency, TF over GST control) | 1.35 fold enrichment (6-mer frequency, TF over GST control) | 1.25 fold enrichment (6-mer frequency, TF over GST control) | 1.57 fold enrichment (6-mer frequency, TF over GST control) | 1.22 fold enrichment (6-mer frequency, TF over GST control) | 1.47 fold enrichment (6-mer frequency, TF over GST control) | 1.25 fold enrichment (6-mer frequency, TF over GST control) | 1.39 fold enrichment (6-mer frequency, TF over GST control) | 1.43 fold enrichment (6-mer frequency, TF over GST control) |
| TTGGGC | 1.03 fold enrichment (6-mer frequency, TF over GST control) | 1.07 fold enrichment (6-mer frequency, TF over GST control) | 1.01 fold enrichment (6-mer frequency, TF over GST control) | 1.07 fold enrichment (6-mer frequency, TF over GST control) | 1.03 fold enrichment (6-mer frequency, TF over GST control) | 1.1 fold enrichment (6-mer frequency, TF over GST control) | 1.2 fold enrichment (6-mer frequency, TF over GST control) | 1.1 fold enrichment (6-mer frequency, TF over GST control) | 1.21 fold enrichment (6-mer frequency, TF over GST control) |
| CTAAAG | 1.39 fold enrichment (6-mer frequency, TF over GST control) | 1.35 fold enrichment (6-mer frequency, TF over GST control) | 1.45 fold enrichment (6-mer frequency, TF over GST control) | 1.36 fold enrichment (6-mer frequency, TF over GST control) | 1.39 fold enrichment (6-mer frequency, TF over GST control) | 1.35 fold enrichment (6-mer frequency, TF over GST control) | 1.3 fold enrichment (6-mer frequency, TF over GST control) | 1.31 fold enrichment (6-mer frequency, TF over GST control) | 1.49 fold enrichment (6-mer frequency, TF over GST control) |
| GCACCC | 1.21 fold enrichment (6-mer frequency, TF over GST control) | 1.25 fold enrichment (6-mer frequency, TF over GST control) | 1.25 fold enrichment (6-mer frequency, TF over GST control) | 1.17 fold enrichment (6-mer frequency, TF over GST control) | 1.16 fold enrichment (6-mer frequency, TF over GST control) | 1.01 fold enrichment (6-mer frequency, TF over GST control) | 1.18 fold enrichment (6-mer frequency, TF over GST control) | 1.2 fold enrichment (6-mer frequency, TF over GST control) | 1.14 fold enrichment (6-mer frequency, TF over GST control) |
| TCCCGA | 1.39 fold enrichment (6-mer frequency, TF over GST control) | 1.23 fold enrichment (6-mer frequency, TF over GST control) | 1.47 fold enrichment (6-mer frequency, TF over GST control) | 1.27 fold enrichment (6-mer frequency, TF over GST control) | 1.31 fold enrichment (6-mer frequency, TF over GST control) | 1.36 fold enrichment (6-mer frequency, TF over GST control) | 1.37 fold enrichment (6-mer frequency, TF over GST control) | 1.41 fold enrichment (6-mer frequency, TF over GST control) | 1.35 fold enrichment (6-mer frequency, TF over GST control) |
| AGCGAC | 1.09 fold enrichment (6-mer frequency, TF over GST control) | 1.15 fold enrichment (6-mer frequency, TF over GST control) | 1.09 fold enrichment (6-mer frequency, TF over GST control) | 1.23 fold enrichment (6-mer frequency, TF over GST control) | 1.17 fold enrichment (6-mer frequency, TF over GST control) | 1.23 fold enrichment (6-mer frequency, TF over GST control) | 1.06 fold enrichment (6-mer frequency, TF over GST control) | 1.16 fold enrichment (6-mer frequency, TF over GST control) | 1.04 fold enrichment (6-mer frequency, TF over GST control) |

— publication PMC7862700, “An all-to-all approach to the identification of sequence-specific readers for epigenetic DNA modifications on cytosine”
